Test results taken from PubChem BioAssay (NCI).
This is part of a sample that, as a whole, favours compounds with a hit. Of some 83,000 tested, about 20% had one in any assay.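 Each cell line was grown in a 96-well plate and treated with one concentration of compound for 48 hours. Values below 10 were considered active.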 Activity calls are given as the source filed them.

Each molecule was assayed on NCI-H460 lung (assay: NCI-60 one-dose screen, 48 h (100 = growth as untreated, 0 = no growth, -100 = all killed)). Details: 10 µM unless noted.
Method: Growth inhibition of the NCI-H460 human Non-Small Cell Lung tumor cell line is measured as a screen for anti-cancer activity. Cells are grown in 96 well plates and exposed to the test compound for 48 hours. Compounds are tested at a single concentration, which is 10^-5 M for most compounds. The reported endpoint is percent growth (GI% or GIPRCNT), where numbers from 0 - 100% represent growth inhibition, and numbers from -100% - 0 represent cell death. For example, a value of 40 represents 60% growth inhibition. A value of 0 means no net growth occurred over the course of the experiment. A value of -40 indicates 40% of cells at the beginning of the experiment died by the end of the experiment. A value of -100 means all cells are dead at the end of the experiment.
NCI-60 Human Tumor Cell Lines Screen was performed using the standard one-dose NCI protocol, which is described in more detail at https://dtp.cancer.gov/discovery_development/nci-60/default.htm.
Compounds with GIPRCNT values below 10 were considered active. Activity score was based on GIPRCNT using the following formula: […]
Score is 0 for GIPRCNT values of 100 or above, 50 for GIPRCNT values of 0, and 100 for GIPRCNT values of -100.
In the case of `O=C(NCc1ccccc1)/C(=C/c1ccccc1)NC(=O)c1ccccc1`, the growth is reported as 103% (inactive).
With `O=C(NC(=S)N1CC=CCC1)c1ccccc1` the growth was 113% (inactive).
In the case of `CN(C)c1ccc2c(N(C)C)cc(N(C)C)nc2c1`, the growth is reported as 82.7% (inactive).
For `C=C1CC2(OC1=O)C(=O)N(C)c1ccc(I)cc12` (stereo not given), the growth was -57% (active).
In the case of `CCCOCc1cn[nH]n1`, the growth is reported as 111% (inactive).
`CCCCNC(=O)c1ccc(OCC)cc1` was tested, and the growth was 103% (inactive).
`COc1nc(Nc2cccc(C(F)(F)F)c2)nc(OC)n1` was tested, and the growth was 106% (inactive).
For `CC1CCC(C(C)(C)[N+](C)(C)C)CC1` (stereo not given), the growth was 107% (inactive).
In the case of `COc1nc2ccccc2s1`, the growth is reported as 99.4% (inactive).
In the case of `Cc1ccc(NC(=S)N2CCOCC2)cc1C`, the growth is reported as 106% (inactive).
For `Clc1ncnc2nc[nH]c12`, the growth was 103% (inactive).
In the case of `COc1ccc(C(=O)/C(=N/Nc2ccccc2)c2ccc(OC)cc2)cc1`, the growth is reported as 94.1% (inactive).
`NNC(=O)N/N=C1\C(=O)N(c2nccs2)C(=O)C(=O)C1c1nc2ccccc2s1` (stereo not given) was tested, and the growth was 101% (inactive).
With `NCCCN1CCCC1=O` the growth was 113% (inactive).
For `O=c1nc(Nc2cccc(Cl)c2)oc2cc(Cl)oc(=O)c12`, the growth was 98.8% (inactive).
`CCCCCCCCNC(=O)C(C)C` was tested, and the growth was 98.3% (inactive).
`CN1CCN(C(=S)S)CC1` was tested, and the growth was 116% (inactive).
In the case of `Nc1nc2nnc(-c3ccccc3)c(-c3ccccc3)n2n1`, the growth is reported as 100% (inactive).
With `CC(=O)NC(CCC(=O)c1ccccc1)C(=O)O` (stereo not given) the growth was 102% (inactive).
In the case of `OCCOc1ccc(-c2cc(-c3ccccn3)nc(-c3ccccn3)c2)cc1`, the growth is reported as 0.477% (active).
In the case of `C/C(O)=C(/C=N/C(=S)Nc1ccccc1)C(=O)Nc1ccccc1C`, the growth is reported as 106% (inactive).
`Oc1cccc(CNC2CCCCC2)c1` was tested, and the growth was 116% (inactive).
In the case of `CCOC(=O)/C(C#N)=C\c1c[nH]c2ccccc12`, the growth is reported as 109% (inactive).
With `C=CCS(C)(=O)=O` the growth was 105% (inactive).
For `O=C(O)Cc1cccc2ccccc12`, the growth was 109% (inactive).
`Cc1ccc[n+](CCC(N)=O)c1` was tested, and the growth was 91.4% (inactive).
For `CCOC(OCC)C(=O)c1ccccc1`, the growth was 99.7% (inactive).
For `CC(=O)OCC1OC(n2cnc3c(=S)nc(N)[nH]c32)C(OC(C)=O)C1OC(C)=O` (stereo not given), the growth was 67.2% (inactive).
For `C=C(c1ccc(N(C)C)cc1)c1ccc(N(C)C)cc1`, the growth was 6.37% (active).
`N=C(N)c1nn(C2OC(CO)C(O)C2O)c2nc[nH]c(=O)c12` (stereo not given) was tested, and the growth was 2.95% (active).
With `O=Cc1ccc(F)cc1` the growth was 93.9% (inactive).
With `Nc1cc2ccccc2c(O)c1O` the growth was 86.9% (inactive).
For `CC(C)OCC(CCl)OC(=O)Nc1ccccc1` (stereo not given), the growth was 105% (inactive).
`COC1OC(C(COC(C)=O)OC(C)=O)C(OC(C)=O)C(OC(C)=O)C1OC(C)=O` (stereo not given) was tested, and the growth was 112% (inactive).
With `OC(CBr)CCBr` (stereo not given) the growth was 102% (inactive).
For `C[n+]1c(/C=C\C=C\N2CCCCC2)sc2ccccc21`, the growth was 0.479% (active).
In the case of `Nc1ccc2c(c1)Cc1cc(N)c(N)cc1-2`, the growth is reported as 95.9% (inactive).
With `Nc1ccccc1SC1CC(=O)N(c2ccc(Cl)c(Cl)c2)C1=O` (stereo not given) the growth was 117% (inactive).
With `C[C@H](CCC[C@H](C)OS(=O)(=O)c1ccccc1)OS(=O)(=O)c1ccccc1` the growth was 114% (inactive).
`S=C(NCc1ccccc1)N1CCC(CCCC2CCN(C(=S)NCc3ccccc3)CC2)CC1` was tested, and the growth was 106% (inactive).
